# Measured values as given in article PMC12820563, “FoxP3 forms a head-to-head dimer in vivo and stabilizes its multimerization on adjacent microsatellites”.
# Over roughly 16,000 sequences, “rpm ratio (pull-down/input)” has its median near 0.94; the highest 2% begin near 1.7. The full list was thinned out, with the highest values kept by preference.
# Target: T1, MBP-FoxP1dN (Mus musculus, UniProt P58462 326-579)
# T1 sequence: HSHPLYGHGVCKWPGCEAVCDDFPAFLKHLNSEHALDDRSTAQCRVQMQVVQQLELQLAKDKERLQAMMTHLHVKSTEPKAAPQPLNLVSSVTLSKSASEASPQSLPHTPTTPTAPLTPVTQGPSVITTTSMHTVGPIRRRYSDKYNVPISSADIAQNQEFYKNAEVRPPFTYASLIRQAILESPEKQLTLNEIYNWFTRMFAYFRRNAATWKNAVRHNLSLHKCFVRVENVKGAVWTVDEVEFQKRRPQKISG
# Assay: PD-seq (MBP pull-down with sequencing); 20 mM Tris-HCl pH 7.5, 100 mM NaCl, 1.5 mM MgCl2, 0.4 uM protein, 0.1 uM dsDNA library, 30 min, room temperature, amylose pull-down; high values mean tight binding
# Settings: protein: recombinant; tags: His6-MBP; chain copies: 2; dsDNA, one strand shown
# In short: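 Binding is given as reads-per-million enrichment, pull-down over input, with replicates pooled. The bait was an N-terminus-lacking mouse FoxP3 or FoxP1 fragment with a His6-MBP tag, expressed in E. coli and used at 0.4 µM with 0.1 µM Klenow-filled degenerate double-stranded DNA library for 30 min at room temperature in Tris pH 7.5 buffer with NaCl and MgCl2. Amylose resin pull-down with three washes was followed by proteinase K release, PCR barcoding and Illumina sequencing.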
row,Sequence,binding signal
1,GATGATTGTTCTCCCAGCTGATGAATTTTATTAGTCGAGTAAACAAATTTTCCTAATCTTTCTGTTCAAGCGCCATCTAC,1.28 RPM ratio (pull-down/input)
2,GATGATTGTTCTCCCAGCTGATGAATTAAATAAATCGAGTAAACAAATTTTCCTAATCTTTCTGTTCAAGCGCCATCTAC,1.49 RPM ratio (pull-down/input)
3,GATGATTGTTCTCCCAGCTGATGAATTTGTTATTTCGAGTAAACAAATTTTCCTAATCTTTCTGTTCAAGCGCCATCTAC,2.17 RPM ratio (pull-down/input)
4,GATGATTGTTCTCCCAGCTGATGAATTGTTGACGTCGAGTAAACAAATTTTCCTAATCTTTCTGTTCAAGCGCCATCTAC,2.22 RPM ratio (pull-down/input)
5,GATGATTGTTCTCCCAGCTGATGAATTTACGATCTCGAGTAAACAAATTTTCCTAATCTTTCTGTTCAAGCGCCATCTAC,1.15 RPM ratio (pull-down/input)
6,GATGATTGTTCTCCCAGCTGATGAATTTGTATATTCGAGTAAACAAATTTTCCTAATCTTTCTGTTCAAGCGCCATCTAC,1.71 RPM ratio (pull-down/input)
7,GATGATTGTTCTCCCAGCTGATGAATTTCTGTGTTCGAGTAAACAAATTTTCCTAATCTTTCTGTTCAAGCGCCATCTAC,1.23 RPM ratio (pull-down/input)
8,GATGATTGTTCTCCCAGCTGATGAATTGTATTGATCGAGTAAACAAATTTTCCTAATCTTTCTGTTCAAGCGCCATCTAC,2.22 RPM ratio (pull-down/input)
9,GATGATTGTTCTCCCAGCTGATGAATTATTTACCTCGAGTAAACAAATTTTCCTAATCTTTCTGTTCAAGCGCCATCTAC,1.86 RPM ratio (pull-down/input)
10,GATGATTGTTCTCCCAGCTGATGAATTTTGCTATTCGAGTAAACAAATTTTCCTAATCTTTCTGTTCAAGCGCCATCTAC,1.32 RPM ratio (pull-down/input)
11,GATGATTGTTCTCCCAGCTGATGAATTGTTTGCCTCGAGTAAACAAATTTTCCTAATCTTTCTGTTCAAGCGCCATCTAC,1.96 RPM ratio (pull-down/input)
12,GATGATTGTTCTCCCAGCTGATGAATTATTTTATTCGAGTAAACAAATTTTCCTAATCTTTCTGTTCAAGCGCCATCTAC,1.22 RPM ratio (pull-down/input)
13,GATGATTGTTCTCCCAGCTGATGAATTTGCCTCCTCGAGTAAACAAATTTTCCTAATCTTTCTGTTCAAGCGCCATCTAC,0.95 RPM ratio (pull-down/input)
14,GATGATTGTTCTCCCAGCTGATGAATTCTAAAAATCGAGTAAACAAATTTTCCTAATCTTTCTGTTCAAGCGCCATCTAC,0.995 RPM ratio (pull-down/input)
15,GATGATTGTTCTCCCAGCTGATGAATTCCATAAGTCGAGTAAACAAATTTTCCTAATCTTTCTGTTCAAGCGCCATCTAC,0.896 RPM ratio (pull-down/input)
16,GATGATTGTTCTCCCAGCTGATGAATTTGTTCTGTCGAGTAAACAAATTTTCCTAATCTTTCTGTTCAAGCGCCATCTAC,1.07 RPM ratio (pull-down/input)

row,Sequence,binding signal
1,GATGATTGTTCTCCCAGCTGATGAATTCGAAGGATCGAGTAAACAAATTTTCCTAATCTTTCTGTTCAAGCGCCATCTAC,0.845 RPM ratio (pull-down/input)
2,GATGATTGTTCTCCCAGCTGATGAATTAACAAGGTCGAGTAAACAAATTTTCCTAATCTTTCTGTTCAAGCGCCATCTAC,1 RPM ratio (pull-down/input)
3,GATGATTGTTCTCCCAGCTGATGAATTTGTTTTTTCGAGTAAACAAATTTTCCTAATCTTTCTGTTCAAGCGCCATCTAC,2.09 RPM ratio (pull-down/input)
4,GATGATTGTTCTCCCAGCTGATGAATTGAGAGTCTCGAGTAAACAAATTTTCCTAATCTTTCTGTTCAAGCGCCATCTAC,0.741 RPM ratio (pull-down/input)
5,GATGATTGTTCTCCCAGCTGATGAATTGGTATTTTCGAGTAAACAAATTTTCCTAATCTTTCTGTTCAAGCGCCATCTAC,2.46 RPM ratio (pull-down/input)
6,GATGATTGTTCTCCCAGCTGATGAATTATCTGATTCGAGTAAACAAATTTTCCTAATCTTTCTGTTCAAGCGCCATCTAC,0.984 RPM ratio (pull-down/input)
7,GATGATTGTTCTCCCAGCTGATGAATTCAATAGATCGAGTAAACAAATTTTCCTAATCTTTCTGTTCAAGCGCCATCTAC,0.887 RPM ratio (pull-down/input)
8,GATGATTGTTCTCCCAGCTGATGAATTGGTATTGTCGAGTAAACAAATTTTCCTAATCTTTCTGTTCAAGCGCCATCTAC,2.44 RPM ratio (pull-down/input)
9,GATGATTGTTCTCCCAGCTGATGAATTCCGTAAATCGAGTAAACAAATTTTCCTAATCTTTCTGTTCAAGCGCCATCTAC,1.2 RPM ratio (pull-down/input)
10,GATGATTGTTCTCCCAGCTGATGAATTAAAGGTTTCGAGTAAACAAATTTTCCTAATCTTTCTGTTCAAGCGCCATCTAC,0.867 RPM ratio (pull-down/input)
11,GATGATTGTTCTCCCAGCTGATGAATTGCGGCAGTCGAGTAAACAAATTTTCCTAATCTTTCTGTTCAAGCGCCATCTAC,0.919 RPM ratio (pull-down/input)
12,GATGATTGTTCTCCCAGCTGATGAATTCACCGGTTCGAGTAAACAAATTTTCCTAATCTTTCTGTTCAAGCGCCATCTAC,0.877 RPM ratio (pull-down/input)
13,GATGATTGTTCTCCCAGCTGATGAATTGCTGTTTTCGAGTAAACAAATTTTCCTAATCTTTCTGTTCAAGCGCCATCTAC,2.45 RPM ratio (pull-down/input)
14,GATGATTGTTCTCCCAGCTGATGAATTGCGTGCCTCGAGTAAACAAATTTTCCTAATCTTTCTGTTCAAGCGCCATCTAC,1.09 RPM ratio (pull-down/input)
15,GATGATTGTTCTCCCAGCTGATGAATTCTGAACATCGAGTAAACAAATTTTCCTAATCTTTCTGTTCAAGCGCCATCTAC,0.898 RPM ratio (pull-down/input)
16,GATGATTGTTCTCCCAGCTGATGAATTATTCTGGTCGAGTAAACAAATTTTCCTAATCTTTCTGTTCAAGCGCCATCTAC,1.04 RPM ratio (pull-down/input)
